Measured values from PubChem BioAssay (Tox21).
Inconclusive results are not listed. Active and inactive are the calls of the source. Unless noted, calls come from the whole dose curve; as a rule, active = well fitted curve in the direction sought with a large enough effect in the repeat runs; inconclusive = weak or mixed curves; inactive = no such curve, though single readings can be large; an effect the other way counts as inactive or inconclusive.

Experiments:
[1] = qHTS assay to identify small molecule agonists of the NFkB signaling pathway (AID 1159509; active = well fitted curve in the direction sought with a large enough effect in the signal ratio in the repeat runs, not every such curve was filed as active; the % refers to the signal ratio; note: series mostly up to about 61 µM)
Procedure, shortened: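 ME-180 NFkB-bla, 2,000 cells/well, overnight plating; cpd pinned in DMSO, 5 h 37 C; B/G FRET substrate 1.5 h RT; ex 405, em 460/530 nm.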

[2] = qHTS assay to identify small molecule agonists of the NFkB signaling pathway - cell viability counter screen (AID 1159515; calls by dose curve; note: series mostly up to about 61 µM; nearly all actives have a fitted effect of over 55% in size)
Procedure, shortened: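 NFkB-bla ME-180 cells, 2,000/well, plated overnight at 37 C; compound added for 5 hr at 37 C. Viability read in the same wells as the bla reporter, by CellTiter-Glo luminescence after 30 min at room temperature.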

[3] = qHTS assay to identify small molecule agonists of the endoplasmic reticulum stress response signaling pathway (AID 1159516; active = well fitted activation curve with a large enough effect in the signal ratio in the repeat runs, not every such curve was filed as active; the % refers to the signal ratio)
Procedure, shortened: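 CellSensor ESRE-bla HeLa cells, 1,500 per well, plated overnight, then exposed to compounds for 5 hr at 37 C. Beta-lactamase reporter read with LiveBLAzer B/G FRET substrate after 2 hr at room temperature, 405 nm excitation, 460 and 530 nm emission.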

[4] = qHTS assay to identify small molecule antagonists of the retinoid-related orphan receptor gamma (ROR-gamma) signaling pathway - cell viability counter screen (AID 1159520); note: nearly all actives have a fitted effect of over 50% in size
Procedure, shortened: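 Tet-on ROR gamma CHO cells were given compounds for 2 hr, then doxycycline hyclate at 1 uM final, and incubated 16 hr at 37 C. Viability was measured as ATP content by CellTiter-Glo luminescence.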

[5] = target: Nuclear receptor ROR-gamma (Homo sapiens) (UniProt P51449); test: qHTS assay to identify small molecule antagonists of the retinoid-related orphan receptor gamma (ROR-gamma) signaling pathway (AID 1159521;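 note: CHO cells with doxycycline inducible ROR-gamma driving an RORE luciferase reporter; top concentration of the series differs between compounds; nearly all actives have a fitted effect of over 50% in size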)
Procedure, shortened: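 Cells were plated, rested 4 h at 37 C, exposed to compounds for 2 h, then given 1 uM final doxycycline hyclate to induce RORγ expression. After 16 h, ONE-Glo luminescence from the ROR response element reporter was measured.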

[6] = qHTS assay to identify small molecule agonists of the AP-1 signaling pathway (AID 1159526; calls by dose curve)
[7] = target: Retinoic acid receptor RXR-alpha (Homo sapiens) (UniProt P19793); test: qHTS assay to identify small molecule agonists of the RXR signaling pathway (AID 1159527; calls by dose curve; note: nearly all actives have a fitted effect of over 35% in size)
Procedure, shortened: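 Cells plated at 2,000/well, rested 5 hr at 37 C, pin-dosed with DMSO compound solutions, incubated 16 hr, then loaded with B/G FRET substrate for 2 hr at RT before dual-emission fluorescence reading.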

[8] = qHTS assay to identify small molecule agonists of the RXR signaling pathway - cell viability counter screen (AID 1159529);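 note: HEK 293T cells carrying an RXR-alpha UAS beta-lactamase reporter; series mostly up to about 77 µM; nearly all actives have a fitted effect of over 50% in size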
Procedure, shortened: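 Steps: seed RXR-alpha-UAS-bla HEK 293T cells in assay medium containing 2% charcoal-stripped FBS; incubate 5 hr; add compounds in DMSO; incubate 16 hr at 37 C; after the bla read, add CellTiter-Glo and read luminescence at 30 min.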

[9] = qHTS assay to identify small molecule antagonists of the retinoid acid receptor (RAR) signaling pathway - cell viability counter screen (AID 1159551); note: nearly all actives have a fitted effect of over 35% in size
Procedure, shortened: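 C3RL4 RARE-luciferase cells, 1,000/well, incubated overnight, then dosed with compound plus 1 uM retinol (final). After 6 hr at 37 C, viability read by CellTiter-Glo ATP luminescence following 30 min at room temperature.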

[10] = qHTS assay to identify small molecule antagonists of the retinoic acid receptor (RAR) signaling pathway (AID 1159552; note: nearly all actives have a fitted effect of over 50% in size)
Procedure, shortened: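 Retinol at 1 uM final stimulated RARE-luciferase expression in C3RL4 cells exposed to test compounds for 6 hr at 37 C. Reduced luminescence, read 30 min after detection reagent, indicated pathway antagonism.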

[11] = qHTS assay to identify small molecule agonists of the retinoic acid receptor (RAR) signaling pathway (AID 1159553)
Procedure, shortened: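 C3RL4 RARE-luciferase cells were seeded at 1,000/well and grown overnight at 37 C, then exposed to compounds for 6 hr at 37 C, 5% CO2. Luciferase reagent was added and luminescence was read after 30 min at room temperature.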

[12] = qHTS assay to identify small molecule antagonists of the estrogen related receptor (ERR) signaling pathway from Tox21 library - cell viability counter screen (AID 1224834); note: nearly all actives have a fitted effect of over 30% in size
Procedure, shortened: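 ERR reporter cells, 2,000 per well, rested 6 h, then exposed to compound in DMSO for 17.5 hours at 37 C. Viability read as fluorescence after 30 min with CellTiter-Fluor.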

[13] = target: Luciferin 4-monooxygenase (Photinus pyralis) (UniProt P08659); test: qHTS assay to identify small molecule inhibitors of firefly luciferase (AID 1224835); note: series mostly up to about 120 µM; nearly all actives have a fitted effect of over 25% in size
Procedure, shortened: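 Biochemical qHTS: compounds run as interplate titrations against purified firefly enzyme, with D-luciferin and ATP each at its KM concentration. Light output recorded by CCD imaging.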

[14] = qHTS assay to identify small molecule agonists of the constitutive androstane receptor (CAR) signaling pathway - cell viability counter screen (AID 1224836); note: series mostly up to about 92 µM; nearly all actives have a fitted effect of over 45% in size
Procedure, shortened: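 Cells were seeded and incubated 4 hrs. Compounds were added across 15 concentrations together with PK11195 at 0.75 uM final. Plates were incubated 23 hrs at 37 C. CellTiter-Fluor was added and fluorescence measured.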

[15] = qHTS assay to identify small molecule antagonists of the constitutive androstane receptor (CAR) signaling pathway - cell viability counter screen (AID 1224837); note: series mostly up to about 92 µM; nearly all actives have a fitted effect of over 45% in size
Procedure, shortened: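 HepG2 cells stably carrying hCAR and CYP2B6-2.2kb reporter, stimulated with 50 nM CITCO and compounds at 15 concentrations for 23 h at 37 C. Viability measured by CellTiter-Fluor fluorescence.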

[16] = target: Nuclear receptor subfamily 1 group I member 3 (Homo sapiens) (UniProt Q14994); test: qHTS assay to identify small molecule antagonists of the constitutive androstane receptor (CAR) signaling pathway (AID 1224838); note: nearly all actives have a fitted effect of over 40% in size
Procedure, shortened: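 HepG2 cells stably carrying hCAR and a CYP2B6-2.2kb luciferase reporter, seeded 4 hrs before compound (15 concentrations). Stimulated with 50 nM CITCO for 24 hr at 37 C. ONE-Glo luminescence read after 30 min at room temperature.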

[17] = target: Nuclear receptor subfamily 1 group I member 3 (Homo sapiens) (UniProt Q14994); test: qHTS assay to identify small molecule agonists of the constitutive androstane receptor (CAR) signaling pathway (AID 1224839); note: series mostly up to about 92 µM; nearly all actives have a fitted effect of over 15% in size
Procedure, shortened: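 Cells were plated and incubated 4 hrs, then dosed with compounds at 15 concentrations. PK11195 was added to 0.75 uM final. After 24 hrs at 37 C, luciferase luminescence was measured.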

[18] = qHTS assay to identify small molecule antagonists of the vitamin D receptor (VDR) signaling pathway - cell viability counter screen (AID 743225); note: nearly all actives have a fitted effect of over 50% in size
Procedure, shortened: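 HEK293T VDR-bla; cpd + 1a,25-(OH)2D3 3 nM final, 16 h 37C/5% CO2; B/G FRET substrate 2 h RT; then CellTiter-Glo 30 min RT, luminescence.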

[19] = qHTS assay to identify small molecule agonists of the AP-1 signaling pathway - cell viability counter screen (AID 1159525; calls by dose curve; note: nearly all actives have a fitted effect of over 55% in size)
Procedure, shortened: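 AP-1-bla ME-180 cells in Opti-MEM with 0.5% dialyzed FBS, compound exposure 5 h at 37 C in 15-point titration. Viability read in the same wells as ATP content by CellTiter-Glo luminescence, normalised to tetra-n-octylammonium bromide and DMSO controls.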

[20] = qHTS assay to identify small molecule agonists of the endoplasmic reticulum stress response signaling pathway - cell viability counter screen (AID 1159517; calls by dose curve)
Procedure, shortened: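 ESRE-bla HeLa cells, 1,500 per well, seeded overnight then treated with compounds for 5 hr at 37 C. After the beta-lactamase read, viability in the same wells is measured by CellTiter-Glo luminescence after 30 min at room temperature.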

Measured: Potency

Nuclear receptor subfamily 1 group I member 3 (Homo sapiens), sequence (Q14994 whole entry, looked up): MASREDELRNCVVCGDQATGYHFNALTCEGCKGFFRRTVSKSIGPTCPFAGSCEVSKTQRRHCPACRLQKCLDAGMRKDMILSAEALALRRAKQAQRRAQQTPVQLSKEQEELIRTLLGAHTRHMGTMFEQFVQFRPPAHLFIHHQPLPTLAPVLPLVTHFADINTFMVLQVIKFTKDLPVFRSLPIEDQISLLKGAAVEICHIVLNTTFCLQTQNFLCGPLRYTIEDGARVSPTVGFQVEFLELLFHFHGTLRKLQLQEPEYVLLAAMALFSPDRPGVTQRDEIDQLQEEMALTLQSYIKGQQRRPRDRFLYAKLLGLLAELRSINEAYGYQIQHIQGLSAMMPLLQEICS
Retinoic acid receptor RXR-alpha (Homo sapiens), sequence (P19793 whole entry, looked up): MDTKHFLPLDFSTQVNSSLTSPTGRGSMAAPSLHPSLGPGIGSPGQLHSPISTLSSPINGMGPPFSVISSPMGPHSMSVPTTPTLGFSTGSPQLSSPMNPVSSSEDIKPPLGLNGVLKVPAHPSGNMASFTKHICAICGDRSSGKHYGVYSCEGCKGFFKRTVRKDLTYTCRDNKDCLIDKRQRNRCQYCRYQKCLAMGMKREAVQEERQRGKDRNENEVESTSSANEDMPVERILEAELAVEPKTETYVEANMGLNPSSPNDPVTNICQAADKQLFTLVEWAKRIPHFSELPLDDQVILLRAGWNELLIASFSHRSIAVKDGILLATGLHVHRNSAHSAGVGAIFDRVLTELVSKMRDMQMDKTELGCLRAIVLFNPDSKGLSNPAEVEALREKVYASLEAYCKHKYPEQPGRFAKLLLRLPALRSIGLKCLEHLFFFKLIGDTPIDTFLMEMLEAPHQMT
Luciferin 4-monooxygenase (Photinus pyralis), sequence (P08659 whole entry, looked up): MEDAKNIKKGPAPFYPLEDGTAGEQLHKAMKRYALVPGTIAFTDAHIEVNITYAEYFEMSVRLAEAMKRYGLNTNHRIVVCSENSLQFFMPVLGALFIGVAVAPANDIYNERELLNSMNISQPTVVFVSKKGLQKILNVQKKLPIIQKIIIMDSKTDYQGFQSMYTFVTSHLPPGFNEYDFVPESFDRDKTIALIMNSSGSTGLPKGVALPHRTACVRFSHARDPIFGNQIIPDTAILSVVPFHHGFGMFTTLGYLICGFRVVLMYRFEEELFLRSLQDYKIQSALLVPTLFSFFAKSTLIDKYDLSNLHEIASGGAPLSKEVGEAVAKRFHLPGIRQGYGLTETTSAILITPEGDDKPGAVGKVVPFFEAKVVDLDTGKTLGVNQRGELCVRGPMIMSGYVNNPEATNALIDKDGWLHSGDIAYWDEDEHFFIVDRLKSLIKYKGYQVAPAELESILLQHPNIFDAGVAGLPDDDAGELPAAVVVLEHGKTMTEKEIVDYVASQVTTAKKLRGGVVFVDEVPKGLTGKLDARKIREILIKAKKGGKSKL

CCC(C(=O)OCCN1CCOC(c2ccccc2)C1C)c1ccccc1 (stereo not drawn)
not listed: [18] | [19] | [20]
inactive: all other assays above

O=C(O)CNC(=O)CNC(=O)CNC(=O)CSC(=O)c1ccccc1
not listed: [20]
inactive: all other assays above

c1ccc2c(CC3=NCCN3)cccc2c1
not listed: [20]
inactive: all other assays above

C=C(C)[C@@H]1CC=C(C)CC1
not listed: [1] | [5] | [10] | [11] | [14] | [17] | [18] | [19]
inactive: all other assays above

CC(=O)C(C)O (stereo not drawn)
not listed: [20]
inactive: all other assays above

CC1(C)Oc2ccc(C#N)cc2[C@@H](N2CCCC2=O)[C@@H]1O
not listed: [20]
inactive: all other assays above

CCc1occc(=O)c1O
not listed: [17] | [20]
inactive: all other assays above

O=C1NC(c2ccccc2)(c2ccccc2)C(=O)N1COP(=O)(O)O
not listed: [14] | [20]
inactive: all other assays above

CCC/C=C(\C=O)CC
not listed: [14] | [18] | [20]
inactive: all other assays above
